Laboratory results: PubChem BioAssay (Tox21)
Inconclusive results are not listed. A call without a number means that no potency is given here. Calls of active or inactive are those of the source. Unless noted, the call rests on the fitted dose curve; in most records, active means well fitted cell-killing curve with a large enough effect in the repeat runs; inconclusive means weak or mixed curves, or effect the other way; inactive means no such curve, though single readings can be large or run the other way.

Molecular target: Bile acid receptor (Homo sapiens) (UniProt Q96RI1)
Sequence (Q96RI1 whole entry, looked up): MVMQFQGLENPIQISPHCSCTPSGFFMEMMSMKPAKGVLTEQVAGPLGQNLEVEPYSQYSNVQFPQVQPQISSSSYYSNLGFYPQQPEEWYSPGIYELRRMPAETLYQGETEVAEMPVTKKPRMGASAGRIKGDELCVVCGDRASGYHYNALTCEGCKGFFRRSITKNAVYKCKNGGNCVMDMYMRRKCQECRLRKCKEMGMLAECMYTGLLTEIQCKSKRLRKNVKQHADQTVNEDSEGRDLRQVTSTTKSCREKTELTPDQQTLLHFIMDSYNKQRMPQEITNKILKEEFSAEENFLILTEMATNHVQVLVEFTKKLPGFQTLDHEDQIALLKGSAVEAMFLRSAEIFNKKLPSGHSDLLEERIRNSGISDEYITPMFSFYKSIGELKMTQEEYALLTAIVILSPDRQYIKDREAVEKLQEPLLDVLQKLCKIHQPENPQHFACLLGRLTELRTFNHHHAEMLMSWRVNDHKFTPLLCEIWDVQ
Experiment: qHTS assay to identify small molecule antagonists of the farnesoid-X-receptor (FXR) signaling pathway (AID 743217; active means well fitted inhibition curve with a large enough effect in the signal ratio in the repeat runs, not every such curve was filed as active; the % refers to the signal ratio)
Details: HEK293T FXR-UAS-bla, beta-lactamase ratio, CDCA-stimulated, 16 h; series mostly up to 62.6 µM
Method in brief: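 Screen of the Tox21 10K library in quantitative HTS format using FXR-UAS-bla HEK 293T reporter cells. Agonist chenodeoxycholic acid, 50 uM final, added with compounds; 16 h incubation at 37 °C; beta-lactamase FRET fluorescence measured.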

Row | SMILES | outcome
1 | N#CCCOCCOCCC#N | inactive
2 | Cc1cc(O)c2c(c1)C(=O)c1cccc(O)c1C2=O | inactive
3 | C=CCOc1c(Br)cc(Br)cc1Br | inactive
4 | C=CCOc1c(Br)cc(C(C)(C)c2cc(Br)c(OCC=C)c(Br)c2)cc1Br | inactive
5 | Cc1ccccc1N1CCN(CCc2nnc3n2CCCC3)CC1 | inactive
6 | NS(=O)(=O)c1cc2c(cc1Cl)NC(CC1CCCC1)NS2(=O)=O (stereo not given) | inactive
7 | CC(=O)c1ccc(OCC(=O)N2CCCCC2)cc1 | inactive
8 | CNCc1ccccc1 | inactive
9 | O=C1OC(=O)c2ccccc21 | inactive
10 | O=S1(=O)CCCC1 | inactive
11 | O=C(Oc1ccccc1C(=O)O)c1ccccc1O | inactive

Tested on: not listed separately
Experiment: qHTS assay to identify small molecule agonists of the farnesoid-X-receptor (FXR) signaling pathway - cell viability counter screen (AID 743218); further: nearly all actives have a fitted effect of over 45% in size
Details: FXR-bla HEK293T viability, CellTiter-Glo luminescence, 16 h; series mostly up to 62.6 µM
Method in brief: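 Viability of FXR-bla HEK 293T cells is measured by ATP-based CellTiter-Glo luminescence following 16 h compound treatment at 37 C and a prior 2 h room-temperature beta-lactamase substrate step.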

Row | SMILES | Potency
12 | C[Si]1(C)N[Si](C)(C)N[Si](C)(C)N1 | inactive
13 | O=C(COCCOCCOCC(=O)Nc1c(I)cc(I)c(C(=O)O)c1I)Nc1c(I)cc(I)c(C(=O)O)c1I | inactive
14 | CCCCCC1CCCC(=O)O1 (stereo not given) | inactive
15 | Nc1cc(Cl)cc(S(=O)(=O)O)c1O | inactive
16 | Cc1oc(=O)oc1CN1CCN(c2cc3c(cc2F)c(=O)c(C(=O)O)c2n3C(C)S2)CC1 (stereo not given) | inactive
17 | COC(OC)C(C)c1ccccc1 (stereo not given) | inactive
18 | CCNC(=O)/C=C/c1cccc(Br)c1 | inactive
19 | N#CCCOCCOCCC#N | inactive
20 | Nc1ccc(S(=O)(=O)NC(=O)c2ccccc2)cc1 | inactive
21 | CCCOC(=O)CCCCC(=O)OCCC | inactive
22 | COc1cc(C=O)ccc1OC(=O)C(C)C | inactive
23 | CC(C)CCC(=O)CCC(C)C | inactive
24 | Cc1cc(O)c2c(c1)C(=O)c1cccc(O)c1C2=O | inactive
25 | O=[Si]=O | inactive
